Molecules are shown by their SMILES. Results filed as inconclusive are left out. Unmarked numbers belong to inactive results. The source made the active and inactive calls. The call rests on the fitted dose curve; in most records, active means well fitted cell-killing curve with a large enough effect; inconclusive means small, poorly fitted or top-dose-only effect, or effect the other way; inactive means no such curve, though single readings can be large or run the other way. Non-standard residues stand in square brackets, D forms with d. Residues, ends and D or L forms follow the SMILES beside them. *: point of attachment. Nva = CCC[C@H](N)C(=O)O; Cbz = O=C(OCc1ccccc1)*
Potency means the concentration at half of the fitted maximal effect.

This experiment is described as follows: Quantitative High-Throughput drug screen in 47 multiple myeloma cell lines against the NCATS MIPE library collection: INA6_PLB cell viability assay (AID 1918965; further: nearly all actives have a fitted effect of over 55% in size). Particulars: INA6 myeloma viability, CellTiter-Glo ATP luminescence, 48 h; series mostly up to 45.8 µM; viability (% of control): at the top concentration. The text has this: PI: Beverly A. Mock Ph.D.
Laboratory of Cancer Biology and Genetics,
Center for Cancer Research, National Cancer Institute,
National Institute of Health, Bethesda, Maryland
Drug resistance and disease progression are common in multiple myeloma (MM) patients, underscoring the need for new therapeutic combinations. […] We hypothesized that effective combinations would reduce MYC expression and enhance p16 activity. […] These preclinical data identify potentially useful drug combinations for evaluation in drug-resistant MM and reveal potential mechanisms of combined drug sensitivity.
Described herein is the primary MIPE qHTS used to cherrypick compounds. Validated compounds were then further tested for potential synergistic activiy.
[1] Peat TJ, Gaikwad SM, Dubois W, Gyabaah-Kessie N, Zhang S, Gorjifard S, Phyo Z, Andres M, Hughitt VK, Simpson RM, Miller MA, Girvin AT, Taylor A, Williams D, D'Antonio N, Zhang Y, Rajagopalan A, Flietner E, Wilson K, Zhang X, Shinn P, Klumpp-Thomas C, McKnight C, Itkin Z, Chen L, Kazandijian D, Zhang J, Michalowski AM, Simmons JK, Keats J, Thomas CJ, Mock BA. Drug combinations identified by high-throughput screening promote cell cycle transition and upregulate Smad pathways in myeloma. Cancer Lett. 2023 Aug 1;568:216284. doi: 10.1016/j.canlet.2023.216284. Epub 2023 Jun 24. PMID: 37356470; PMCID: PMC10408729.
SEQUENCE No. (e.g., 1, 2, 3, etc.); […] (e.g., Cells, Incubation, Reagent, etc.); VALUE and DESCRIPTION.
1; Cells; 5 uL; white, solid bottom 1536-well Greiner assay plate.
2; Compounds; 23 nL; Kalypsis pin tool (Wako USA) equipped with a 1536-well pin head to transfer to the assay plates.
3; Incubation; 48 hours; 37C incubation.
4; Reagent;5uL; CellTiter Glo (Promega).
5; Detector; 425V; Luminescence; Viewlux PerkinElmer.
NOTES (numbers refer to Sequence numbers above)
1. The cell-based screening methods employed in this study were like those previously published. Briefly, the corresponding myeloma cell lines were screened in 1,536-well plates with 500 cells, 5-uL per well for inhibition of cell viability (assessed by measuring ATP levels with CellTiterGlo).
2. NCATS MIPE 4.0 library of approved and investigational drugs were added using the Kalypsis pin tool. Wells treated with DMSO only for 100% viability and media only wells for 0% viability were used as controls.
3. The assay plates were covered and incubated for 48 hours in a 37C, 5% CO2 incubator with controlled humidity.
4. After 48 hours, CellTilter-GloTM luminescent substrate mix (Promega) reagent was added to the assay plate and plates we incubated for 5 min at room temperature.
5. Signal was measured as median relative luminescence units on a ViewLux (PerkinElmer) multiplate reader.
[1] Heske CM, Davis MI, Baumgart JT, Wilson K, Gormally MV, Chen L, Zhang X, Ceribelli M, Duveau DY, Guha R, Ferrer M, Arnaldez FI, Ji J, Tran HL, Zhang Y, Mendoza A, Helman LJ, Thomas CJ. Matrix Screen Identifies Synergistic Combination of PARP Inhibitors and Nicotinamide Phosphoribosyltransferase (NAMPT) Inhibitors in Ewing Sarcoma. Clin Cancer Res. 2017 Dec 1;23(23):7301-7311. doi: 10.1158/1078-0432.CCR-17-1121. Epub 2017 Sep 12. PMID: 28899971; PMCID: PMC6636827.
`CN[C@H]1[C@@H](O)[C@@H]2O[C@@H]3O[C@H](C)CC(=O)[C@]3(O)O[C@@H]2[C@@H](NC)[C@H]1O`: the Potency was 2960 nM (active).
On the same count and under the same terms, for `FC(F)c1nc2ccccc2n1-c1nc(N2CCOCC2)nc(N2CCOCC2)n1` the value was 296 nM (active).
`CC(=O)O[C@H]1C[C@@H]2CC[C@H]3[C@H]4C[C@H]([N+]5(C)CCCCC5)[C@@H](OC(C)=O)[C@@]4(C)CC[C@@H]3[C@@]2(C)C[C@H]1[N+]1(C)CCCCC1`: the “viability (% of control)” value is 144%.
As to `CC(C=CC(=O)NO)=C[C@@H](C)C(=O)c1ccc(N(C)C)cc1`, the Potency was 83.3 nM (active).
With `C#Cc1cccc(Nc2ncnc3cc(OCCOC)c(OCCO)cc23)c1`, the Potency was 1320 nM (active).
For `c1coc(CNc2ncnc3nc[nH]c23)c1`, the “viability (% of control)” value is 113%.
For the molecule `CCNC(=O)Nc1ccc(-c2nc3c(c(N4CCOC[C@H]4C)n2)CCN(C2COC2)C3)cc1`, the Potency is 2090 nM (active).
For `Cc1nc(NC(=O)N2CCC[C@@H]2C(N)=O)sc1-c1ccnc(C(C)(C)C(F)(F)F)c1`, the Potency was 14800 nM (active).
Still for that read-out and setting: for `c1cc(N[C@@H]2CCNC2)nc(-c2cnc3ccc(-c4cn[nH]c4)cn23)c1` the value was 935 nM (active).
On the same count and under the same terms, for `CNC(=O)c1ccc(Nc2cc(Nc3ccccc3S(=O)(=O)C(C)C)c3cc[nH]c3n2)nc1` the value was 469 nM (active).
For the molecule `CCc1cc(C(C)=NOCc2ccc(C3CCCCC3)c(C(F)(F)F)c2)ccc1CN1CC(C(=O)O)C1`, the “viability (% of control)” value is 106%.
The same measure, in the same setting: the figure for `C[N+]1(C)[C@@H]2C[C@@H](OC(=O)C(O)(c3cccs3)c3cccs3)C[C@H]1[C@@H]1O[C@@H]12` is 138%.
On to `COc1cccc2c1C(=O)c1c(O)c3c(c(O)c1C2=O)C[C@@](O)(C(=O)CO)C[C@H]3O[C@H]1C[C@H](N)[C@H](O)[C@H](C)O1`, for which the Potency was 118 nM (active).
On the same count and under the same terms, the figure for `CC(C)N1[N]C(=C2C=c3cc(O)ccc3=N2)c2c(N)ncnc21` is 1180 nM (active).
Same read-out and setting: for `N#CC(=C(N)Sc1ccc(N)cc1)c1ccccc1C(F)(F)F` the value was 8330 nM (active); for `COc1cc([C@@H]2c3cc4c(cc3[C@@H](O[C@@H]3O[C@@H]5CO[C@@H](c6cccs6)O[C@@H]5[C@H](O)[C@@H]3O)[C@H]3COC(=O)[C@H]23)OCO4)cc(OC)c1O`, 46.9 nM (active).
On the same count and under the same terms, for `C#C[C@]1(O)CC[C@@H]2[C@@H]3CCc4cc(O)ccc4[C@H]3CC[C@@]21C` the value was 9350 nM (active).
In the case of `Cc1cnc(Nc2ccc(CN3CCOCC3)cc2)nc1Nc1cccc(S(=O)(=O)NC(C)(C)C)c1`, the Potency is 372 nM (active).
With `OCC(O)C(O)C(O)CO` (stereo not given), the “viability (% of control)” value is 116%.
On to `CCCNC(=O)[C@H]1O[C@H]1C(=O)N[C@H](C(=O)N1CCC[C@@H]1C(=O)OC)C(C)CC` (stereo not given in full), for which the Potency was 16600 nM (active).
Consider `C[C@H](NC(=O)C(C#N)=Cc1cccc(Br)n1)c1ccccc1`, for which the Potency is 1870 nM (active).
On to `CN1C(C(=O)Nc2ccccn2)=C(O)c2sc(Cl)cc2S1(=O)=O`, for which the Potency is 2640 nM (active).
Same read-out and setting: for `COc1cc([C@@H]2c3cc4c(cc3[C@H](O)[C@H]3COC(=O)[C@@H]23)OCO4)cc(OC)c1OC` the value was 148 nM (active).
In the case of `NC(=O)c1ncn([C@@H]2O[C@H](CO)[C@@H](O)[C@@H]2O)c1O`, the “viability (% of control)” value is 124%.
Consider `Cn1cc(CNCC2CCN(c3ncc(C(=O)NO)cn3)CC2)c2ccccc21`, for which the Potency was 1 nM (active).
Still for that read-out and setting: the figure for `COc1cc(C[C@@H](CO)[C@H](CO)Cc2ccc(O)c(OC)c2)ccc1O` is 1180 nM (active).
As to `CC(C)NC[C@@H](C(=O)N1CCN(c2ncnc3c2[C@H](C)C[C@H]3O)CC1)c1ccc(Cl)cc1`, the Potency was 4180 nM (active).
Take `O=C1c2c(O)cccc2[C@@H]([C@@H]2O[C@H](CO)[C@@H](O)[C@H](O)[C@H]2O)c2cc(CO)cc(O)c21`: the “viability (% of control)” value is 136%.
The same measure, in the same setting: the figure for `Cc1cc(-c2nnc3n2CCCCC3)c(C)n1-c1ccccc1` is 122%; for `O=C(c1ccc(F)cc1)N1CCC[C@H](c2nc(-c3ccc(F)cc3)no2)C1` it is 176%.
`CN(CC(=O)N(Cc1ccc(C2CCCCC2)cc1)c1ccc(C(=O)O)c(O)c1)S(=O)(=O)c1c(F)c(F)c(F)c(F)c1F`: the Potency was 6620 nM (active).
Still for that read-out and setting: for `CNC(=O)Nc1ccc(-c2nc(N3CC4CCC(C3)O4)c3cnn(C4CCC5(CC4)OCCO5)c3n2)cc1` the value was 41.8 nM (active).
The same measure, in the same setting: the figure for `CCN(CC)CCNC(=O)c1c(C)[nH]c(C=C2C(=O)Nc3ccc(F)cc32)c1C` is 1210 nM (active); for `CCC[C@@H](C=O)NC(=O)[C@H](CC(C)C)NC(=O)[C@H](CC(C)C)NC(=O)OCc1ccccc1` (Cbz-Leu-Leu-[Nva]-aldehyde) it is 235 nM (active).
With `Cn1cc(C=CC(=O)c2cccc(F)c2)cc1C=CC(=O)NO`, the Potency was 8330 nM (active).
With `CCOC(=O)C1=C(C)NC(=S)NC1c1cccc(O)c1` (stereo not given), the Potency is 26.4 nM (active).
Regarding `Cc1cn([C@@H]2O[C@H](CO)[C@@H](O)[C@H]2F)c(=O)[nH]c1=O`, the “viability (% of control)” value was 105%.
As for `Cc1[nH]c(C=C2C(=O)Nc3ccccc32)c(C)c1CCC(=O)O`, the Potency was 3720 nM (active).
As to `COc1ccc(C=Cc2cc(OC)c(OC)c(OC)c2)cc1NC(=O)[C@H](N)CO`, the Potency was 1 nM (active).
Turning to `CCOc1cc2ncc(C#N)c(Nc3ccc(OCc4ccccn4)c(Cl)c3)c2cc1NC(=O)C=CCN(C)C`, the Potency is 264 nM (active).
